Screening data as filed in PubChem BioAssay.
rCAG binder: binders of r(CAG) RNA repeats, primary screen, biochemical, fluorescence. r(CAG) RNA repeat, TO-PRO-1 dye displacement fluorescence. inhibition, % at 3 µM. hit rate 1.3% among 370,000;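 active = inhibition above the plate cutoff, the mean of all test compounds on that plate plus 3 SD, cut at about 35% in these data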;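 note: 0% = DMSO alone and 100% = 100 µM mitoxantrone as full dye displacement; higher means more dye released from RNA so lower well fluorescence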
ALR inh: inhibitors of human ALR sulfhydryl oxidase, primary screen, biochemical, H2O2 detection, HRP-luminol luminescence, single point. FAD-linked sulfhydryl oxidase ALR (Homo sapiens), P55789. purified ALR, DTT oxidation. inhibition, % (concentration not given with the values). hit rate 3.8% among 290,000. AID 485317, 2010;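 active = mean replicate inhibition above about 79%, with every replicate also reaching it, limit read from the data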
Target sequence (P55789 whole entry, looked up): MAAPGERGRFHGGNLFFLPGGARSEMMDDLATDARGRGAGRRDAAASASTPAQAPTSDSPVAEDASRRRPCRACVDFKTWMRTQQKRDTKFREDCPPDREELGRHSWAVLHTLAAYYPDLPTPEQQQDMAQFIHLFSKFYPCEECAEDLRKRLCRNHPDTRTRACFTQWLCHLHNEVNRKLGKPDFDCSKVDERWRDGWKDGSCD
Rtt109 Vps75: inhibitors of C. albicans Rtt109/Vps75 HAT, primary screen, biochemical, ThioGlo CoA-SH fluorescence, plate reader. Histone acetyltransferase RTT109 (Candida albicans (strain SC5314 / ATCC MYA-2876)), …. purified Rtt109/Vps75, 4 h. inhibition, % at 34.9 µM. hit rate 0.16% among 330,000;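 active = inhibition of at least 50% in every replicate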
ABHD5 PLIN5 PPI: ABHD5-PLIN5 interaction inhibitors, primary screen, cell lysate, split luciferase complementation, luminescence. Perilipin-5 (Homo sapiens) + 1-acylglycerol-3-phosphate O-acyltransferase ABHD5 (Homo …. inhibition, % at 4 µM. hit rate 0.78% among 360,000. Split G. princeps luciferase complementation, 4 h;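 active = inhibition above the mean inhibition across every tested compound plus 3 SD, cut at about 22% in these data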;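 note: 0% = DMSO only wells and the 100% control is not disclosed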
LANA-H2B inh: blockers of LANA interaction with H2A/H2B – biochemical, FP readout, HTS, primary screen; Protein LANA1 (Human herpesvirus 8 type P (isolate GK18)), Q9QR71; cell-free LANA-H2A/H2B peptide, fluorescence polarization; inhibition, % (test concentration not listed); hit rate 0.6% among 320,000; AID 2629, 2010; in the data active = inhibition mostly above about 10%, no sharp cut-off; inactive = mostly below about 6.7%
PRMT1 FP inh: PRMT1 methyltransferase inhibitors, primary screen, biochemical, fluorescence polarization; recombinant PRMT1, activity-based probe fluorescence polarization; inhibition, % at 2.79 µM; hit rate 1.3% among 370,000; AID 652257, 2013;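 active = inhibition above about 21% made by adding two undisclosed values, limit read from the data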
Target sequence (Q99873 whole entry, looked up): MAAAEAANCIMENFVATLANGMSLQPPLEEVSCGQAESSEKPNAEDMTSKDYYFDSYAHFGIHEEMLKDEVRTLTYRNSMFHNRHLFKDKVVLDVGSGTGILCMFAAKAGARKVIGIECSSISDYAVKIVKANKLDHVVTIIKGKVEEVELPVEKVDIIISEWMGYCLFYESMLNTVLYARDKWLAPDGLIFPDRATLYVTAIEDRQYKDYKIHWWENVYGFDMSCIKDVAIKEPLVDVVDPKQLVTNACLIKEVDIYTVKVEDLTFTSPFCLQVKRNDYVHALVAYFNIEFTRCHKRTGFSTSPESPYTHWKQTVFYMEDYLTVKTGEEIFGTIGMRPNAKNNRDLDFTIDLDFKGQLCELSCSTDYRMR
* hit, by the source's call; ! = not confirmed by another sample. A selection: hits, their analogues and other compounds. The true share with any hit is near 5.9%.

`CCOC(=O)CSc1nc2sc3c(c2c(=O)n1-c1ccc(OC)cc1)CCN(C)C3` gave rCAG binder 1.2, ALR inh 99.2*, Rtt109 Vps75 -24.8, ABHD5 PLIN5 PPI 1.9, LANA-H2B inh 1.5 and PRMT1 FP inh 0.8.
`Cc1ccc(NC(=O)CSCCc2ccccn2)nc1` gave rCAG binder -4.1, ALR inh 97.4*, Rtt109 Vps75 -10.7, ABHD5 PLIN5 PPI 1.0, LANA-H2B inh -0.3 and PRMT1 FP inh 5.3.
Cc1noc(C)c1-c1ccc(C(=O)NCc2ccc(Cl)cc2)c2occc12 was read as rCAG binder 1.2, ABHD5 PLIN5 PPI -0.1 and PRMT1 FP inh 1.4.
Screening O=C1Cc2ccccc2C(=O)N1 returned rCAG binder 5.2, ABHD5 PLIN5 PPI -12.3 and PRMT1 FP inh -0.6.
O=C(Nn1c(O)c(C=C2N=c3ccccc3=N2)sc1=S)c1ccc(Cl)cc1 was read as rCAG binder 13.1, ALR inh -3.8, Rtt109 Vps75 -1.6, ABHD5 PLIN5 PPI -6.9, LANA-H2B inh 2.4 and PRMT1 FP inh 11.2.
`O=C(C1CCN(S(=O)(=O)Cc2ccccc2)CC1)N1CCN(c2ncccn2)CC1` gave rCAG binder -4.9, ALR inh 1.6, Rtt109 Vps75 -1.7, ABHD5 PLIN5 PPI 1.8, LANA-H2B inh -3.6 and PRMT1 FP inh 1.7.
`Cc1sc(NC(=O)c2ccccc2F)c(CN2CCCCC2)c1C` gave rCAG binder -1.8, ALR inh 95.2*, Rtt109 Vps75 0.3, ABHD5 PLIN5 PPI -1.5, LANA-H2B inh 0.9 and PRMT1 FP inh 7.1.
For COc1ccc(OC)c(S(=O)(=O)N(CC(=O)NC2CCC(C)CC2)c2cc(C)cc(C)c2)c1 (centres undefined) the results were rCAG binder 3.2 and PRMT1 FP inh 1.0.
`COc1ccccc1NC(=O)Nc1ncccc1C` gave rCAG binder -2.5, ALR inh 98.0*, Rtt109 Vps75 4.8, ABHD5 PLIN5 PPI 0.4, LANA-H2B inh 1.5 and PRMT1 FP inh -1.8.
`CCSc1nnc(NC(=O)c2cccc(S(=O)(=O)N(C)c3ccccc3)c2)s1` gave rCAG binder 5.5, ALR inh 94.2*, Rtt109 Vps75 -1.5, ABHD5 PLIN5 PPI -2.3, LANA-H2B inh 8.1 and PRMT1 FP inh -0.8.
For CC(C)C[C@@H]1COc2cccc(NCCO)c2S(=O)(=O)N1 the results were rCAG binder 1.3 and PRMT1 FP inh -0.7.
N#C/C(=C/c1cccn1-c1cccc(C(=O)O)c1)c1ccc(F)cc1 was read as rCAG binder 50.1*, Rtt109 Vps75 5.1, ABHD5 PLIN5 PPI -8.8 and PRMT1 FP inh 0.6.
For S=C(Nc1ccccc1)OCCN1CCCC12CCC(c1ccccc1)CC2 (centres undefined) the results were PRMT1 FP inh 18.6.
For CN1CCN(c2ccc(NC(=O)c3ccc(-c4ccc(Cl)cc4)o3)cc2)CC1 the results were rCAG binder -3.6, ALR inh 29.2, Rtt109 Vps75 -0.6, ABHD5 PLIN5 PPI 13.3, LANA-H2B inh 65.6* and PRMT1 FP inh -1.1.
For CC[C@H](CCC(=O)N(c1ccccc1)c1ccccc1)c1ccc(C)cc1 the results were rCAG binder 2.1 and PRMT1 FP inh -1.5.
For O=C(NCCCN1CCCC1=O)C(=O)NCC1OCCN1S(=O)(=O)c1cc(F)ccc1F (centres undefined) the results were rCAG binder 6.2, ABHD5 PLIN5 PPI -6.1 and PRMT1 FP inh 1.3.
COc1ccc(/C=C2\C(=N)N3N=C(CC(=O)N4CCCCC4)SC3=NC2=O)cc1 was read as rCAG binder 19.7, ALR inh 80.3*, Rtt109 Vps75 -0.1, ABHD5 PLIN5 PPI 1.3, LANA-H2B inh -0.4 and PRMT1 FP inh 0.0.
For COC(=O)c1cn(CC(C)n2c(=O)c3ccccc3n2Cc2cc(C(C)C)no2)nn1 (centres undefined) the results were rCAG binder -1.4, ABHD5 PLIN5 PPI -2.6 and PRMT1 FP inh 2.5.
CN(C)c1ccc(C(O)P(=O)(OC2CCCCC2)OC2CCCCC2)cc1 (centres undefined) was read as rCAG binder -9.0, ALR inh 96.8*, Rtt109 Vps75 3.0, ABHD5 PLIN5 PPI -5.8, LANA-H2B inh 2.9 and PRMT1 FP inh 0.7.
`COC/C=C/C1=CC2=CC(=O)C(C)(OC(=O)c3cnc4ccccc4n3)C(=O)C2=CN1CCc1c[nH]c2ccccc12` (centres undefined) gave ALR inh -41.7 and LANA-H2B inh -3.1.
Screening O=C(Nc1ccccc1O)c1cccc(S(=O)(=O)Nc2ccccc2O)c1 returned rCAG binder 7.9, ALR inh 99.4*, Rtt109 Vps75 -0.9, ABHD5 PLIN5 PPI 2.4, LANA-H2B inh 1.3 and PRMT1 FP inh 2.6.
For COc1ccccc1OCCC(=O)OCC(=O)NCc1ccc(Cl)cc1 the results were rCAG binder -5.3, ALR inh 96.9*, Rtt109 Vps75 12.1, ABHD5 PLIN5 PPI 1.4, LANA-H2B inh 0.7 and PRMT1 FP inh -4.2.
Screening COc1ccccc1-c1csc(C(C)(O)c2cccc(F)c2)n1 (centres undefined) returned rCAG binder 1.7, ABHD5 PLIN5 PPI -2.7 and PRMT1 FP inh -1.5.
Screening O=C1SC(c2ccccc2)=C/C1=C\N1CCCCC1 returned rCAG binder 3.0, ALR inh 94.9*, Rtt109 Vps75 15.9, ABHD5 PLIN5 PPI -5.6, LANA-H2B inh 0.3 and PRMT1 FP inh 7.4.
For Cc1ccc2nc(SCC(=O)Nc3cccc(Cl)c3)nc(=O)n2c1 the results were rCAG binder 3.7, ALR inh 97.3*, Rtt109 Vps75 -11.4, ABHD5 PLIN5 PPI 6.0, LANA-H2B inh 4.3 and PRMT1 FP inh -6.0.
Screening Cc1c(N2C(=O)/C(=C/c3ccccc3)SC2=S)c(=O)n(-c2ccccc2)n1C returned rCAG binder 8.6, ALR inh 6.4, Rtt109 Vps75 -5.4, ABHD5 PLIN5 PPI -10.7, LANA-H2B inh -2.6 and PRMT1 FP inh 9.1.
`COC(=O)[C@]12C[C@H](CC(=O)NCC3CCCCC3)C(=O)N(Cc3ccccc3)C1=C[C@H](C(C)(C)C)O[C@@H]2C` gave rCAG binder -0.8 and PRMT1 FP inh 0.6.
CCOC(=O)N1CCC(NC(=O)CSCc2nc(-c3cccc(OC)c3)oc2C)CC1 was read as rCAG binder -1.3, ALR inh 99.2*, Rtt109 Vps75 -16.5, ABHD5 PLIN5 PPI -3.8, LANA-H2B inh 2.0 and PRMT1 FP inh 1.5.
